# Compounds with a hit are over-represented: about 4.8% of the library has one in this group of screens.
# ATXN viability: cell viability loss in ATXN counter-screen; S2 cells (HEK-293 line with an ATXN2-luciferase reporter) viability, CellTiter-Fluor protease fluorescence, 24 h; Potency, µM (doses to about 56.7 µM), actives largely listed as cytotoxic; hit rate 0.49% among 400,000; AID 651635; also: potency is read from the fitted curve at half-maximal effect; nearly all actives have a fitted effect of over 40% in size
# ATXN2 expr inh: ATXN2 expression inhibition | HEK-293 ATXN2-luciferase reporter, luminescence, 24 h | Potency, µM (top dose mostly 57 µM), for inactives: at the highest dose activity change, negative = inhibition, hits mostly inhibitors | hit rate 0.72% among 360,000 | AID 1745845; also: potency is read from the fitted curve at half-maximal effect; % is scaled to controls: 0 for no effect and ±100 for the full control effect; nearly all actives have a fitted effect of over 55% in size
#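 ATXN2-luciferase reporter cells (luciferase flanked by upstream and downstream ATXN2 gene portions) were treated 24 h at 37 °C with compounds at up to 57 uM. SteadyGlo luminescence gave expression; GF-AFC fluorescence gave viability.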
# TGFb SMAD3 inh: blocks TGF-b signaling; AID 588855; HepG2 CAGA-GFP TGF-b/SMAD3 reporter, GFP fluorescence, 18 h; TGF-beta stimulated, 500 pg/mL final; hit rate 1.2% among 410,000; Potency, µM (titrated, usually from 46.1 µM), inactives show at the top dose activity, negative = inhibition, actives largely listed as inhibitors; also: potency is read from the fitted curve at half-maximal effect; % is scaled to controls: 0 for no effect and ±100 for the full control effect; nearly all actives have a fitted effect of over 65% in size
#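 Cell-based qHTS in HEPG2 carrying a CAGA-GFP Smad reporter; compounds added before 500 pg/mL final TGF-beta, 18 h incubation at 37 degrees C, GFP fluorescence quantified per cell by imaging cytometry.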
# D3 ag: activates the human D3 dopamine receptor; P35462; D3R DiscoveRx beta-arrestin cells, luminescence, 90 min; max activation, %; hit rate 0.58% among 410,000; AID 652048; in the data active = max activation above about 30%; also: 0% is about no effect
# Target sequence (P35462 whole entry, looked up): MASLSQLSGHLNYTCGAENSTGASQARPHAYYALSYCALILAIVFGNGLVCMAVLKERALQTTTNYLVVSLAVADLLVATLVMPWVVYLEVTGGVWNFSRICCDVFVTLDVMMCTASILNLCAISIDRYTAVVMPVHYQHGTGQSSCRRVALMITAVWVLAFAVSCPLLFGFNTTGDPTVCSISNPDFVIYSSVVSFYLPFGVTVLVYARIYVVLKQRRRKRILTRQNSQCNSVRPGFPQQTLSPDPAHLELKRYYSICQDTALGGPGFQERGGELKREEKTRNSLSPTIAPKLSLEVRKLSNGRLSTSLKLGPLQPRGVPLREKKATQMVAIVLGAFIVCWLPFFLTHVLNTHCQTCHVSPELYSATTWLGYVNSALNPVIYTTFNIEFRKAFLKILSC
#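 Agonist-mode cell screen: cells plated at 1500/well and incubated overnight at 37 °C, then exposed to library compounds for 90 min at 37 °C. Detection reagent was added for 30–60 min at room temperature, and luminescence was read.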
# HepG2 tox-1: kills HepG2 cells in TGF-b inhibitor counter-screen; HepG2 CAGA-GFP viability, ATP luminescence, 18 h; Potency, µM (series often up to 46.1 µM), inactives show top-dose activity change, negative = cytotoxicity, usual class: cytotoxic; hit rate 0.76% among 410,000; also: potency is read from the fitted curve at half-maximal effect
#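 HepG2 CAGA-GFP cells (1000/well, DMEM with 1% FBS) received compound, then TGF-beta at 500 pg/mL final, and were incubated 18 hours at 37 degrees C. Viability was read by CellTiter-Glo luminescence. Media-only wells were set as complete cell-killing and DMSO as no toxicity.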
# DRD3 antagonist: D3 dopamine receptor (human) antagonism; hit rate 2.5% among 360,000; P35462; D3R cells, DiscoveRx beta-arrestin luminescence, antagonist mode; hits give low values; AID 652054; max response, negative = inhibition, %; in the data active = max response below about -50%; inconclusive = no clear call, values can overlap the other calls; also: % is scaled to controls: 0 for no effect and ±100 for the full control effect
#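 Cells expressing the human receptor were seeded at 1500 cells/well, incubated overnight at 37 degrees C in 5% CO2, then exposed to library compounds with dopamine controls for 90 minutes at 37 degrees C before luminescent detection.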
# TGFb confirm: TGF-b pathway inhibition, cherry-pick retest; shares compounds with TGFb SMAD3 inh; HepG2 CAGA-GFP TGF-b reporter, GFP fluorescence, 18 h; cells stimulated with TGF-beta, 500 pg/mL; Potency, µM (doses to about 46.1 µM), for inactives: at the highest dose activity, negative = inhibition, actives largely listed as inhibitors; hit rate 63% among 1,600; AID 720534; also: potency is read from the fitted curve at half-maximal effect; % is scaled to controls: 0 for no effect and ±100 for the full control effect; nearly all actives have a fitted effect of over 65% in size
# HepG2 tox-2: toxic to HepG2 cells in TGF-b counterscreen; hit rate 27% among 1,600; HepG2 CAGA-GFP viability, ATP luminescence, 18 h; cells stimulated with TGF-beta, 500 pg/mL; Potency, µM (titrated, usually from 46.1 µM), for inactives: at the highest dose activity, negative = cytotoxicity, hits mostly inhibitors; shares compounds with TGFb SMAD3 inh; also: potency is read from the fitted curve at half-maximal effect; % is scaled to controls: 0 for no effect and ±100 for the full control effect; nearly all actives have a fitted effect of over 70% in size
# CCL64 TGFb inh: orthogonal confirmation of TGF-b inhibitors in CCL64 cells; Potency, µM (doses to about 46.1 µM), without a hit: at the top dose activity, negative = inhibition, most hits filed as inhibitors; CCL64 CAGA-GFP reporter, TGF-b stimulated, GFP fluorescence, 18 h; shares compounds with TGFb SMAD3 inh; AID 720536; hit rate 41% among 1,600; also: potency is read from the fitted curve at half-maximal effect; nearly all actives have a fitted effect of over 65% in size
# COP TGFb inh: blocks TGF-b signaling in HepG2 COP reporter | hit rate 3% among 1,600 | Potency, µM (series often up to 46.1 µM), inactives show top-dose activity, negative = inhibition, most hits filed as inhibitors | HepG2 COP-GFP TGF-b reporter, GFP fluorescence, 18 h; cells stimulated by added recombinant TGF-beta | AID 720537 | shares compounds with TGFb SMAD3 inh; also: potency is read from the fitted curve at half-maximal effect; nearly all actives have a fitted effect of over 70% in size
# * = called active by the depositor; i = inactive; u = inconclusive; x = no result shown. Unless noted, calls follow the shape of the dose curve; as a rule, active = well fitted curve in the direction sought with a large enough effect; inconclusive = small, poorly fitted or top-dose-only effect, or another doubt; inactive = no such curve, though single readings can be large; an effect the other way counts as inactive or inconclusive.
SMILES,ATXN viability,ATXN2 expr inh,TGFb SMAD3 inh,D3 ag,HepG2 tox-1,DRD3 antagonist,TGFb confirm,HepG2 tox-2,CCL64 TGFb inh,COP TGFb inh
Cc1cccc(OCC(=O)Nc2c(C(=O)N3CCN(c4ccccc4)CC3)oc3ccccc23)c1,x,x,-36%,-4,6%,x,x,x,x,x
NNC(=O)c1[nH]c2ccc([N+](=O)[O-])cc2c1-c1ccccc1,i,x,3.5µM*,-7,-24%,-14,u,-19%,u,-14%
CC(NCC(O)COCCC12CC3CC(CC(C3)C1)C2)c1ccccc1 (configuration not stated),x,32µM*,7.9µM*,0,7.1µM*,4,u,21µM*,u,u
COC(=O)C1(CC2CC(c3cccc(Br)c3)=NO2)CCN(C(=O)OC(C)(C)C)CC1 (configuration not stated),i,-23%,u,2,-4%,-2,23µM*,u,u,51%
COc1ccc(C(O)c2nc(-c3cccc(F)c3)cs2)cc1 (configuration not stated),i,7%,26%,7,-7%,14,x,x,x,x
O=S(Cc1ccc(Br)cc1)Cc1nnc(SCc2ccc(Br)cc2)n1-c1ccccc1 (configuration not stated),i,-35%,8.9µM*,0,-41%,-4,21µM*,u,u,44%
O=C(Nc1ccc(S(=O)(=O)NC2=NCCCCC2)cc1)c1ccc([N+](=O)[O-])s1,i,u,7.1µM*,-1,-105%,-24,12µM*,u,21µM*,27%
CCOc1ccccc1NC(=O)Nc1cc(C(=O)NCc2ccc(C)cc2)ccc1N1CCCC1,u,-6%,0%,-5,-9%,x,x,x,x,x
CCOC(=O)Cn1c(=O)c2c(nc(N3CCOCC3)n2Cc2ccccc2)n(C)c1=O,x,x,-11%,1,-1%,x,x,x,x,x
[O-][N+](=Nc1ccccc1)c1ccccc1,x,x,x,1,x,x,x,x,x,x
Cc1ccc(N2C(=O)c3oc4cc(C)c(C)cc4c(=O)c3C2c2cccc(O)c2)nc1 (configuration not stated),i,15%,0%,-2,-3%,x,x,x,x,x
Cc1ccc(Nc2nc(-c3ccccc3)nc3ccccc23)cc1,u,u,u,2,-56%,x,x,x,x,x
O[C@@H]1[C@@H](O)C=C2CCN3Cc4cc5c(cc4[C@H]1C23)OCO5 (some centres not stated),u,3.5µM*,3.5µM*,-25,2%,-6,0.92µM*,u,1.3µM*,22%
CC1=C(C(=O)Nc2cccnc2)C(c2ccc(F)cc2)n2nc(-c3cccc(C)c3)nc2N1 (configuration not stated),i,14%,-4%,1,-9%,x,x,x,x,x
O=C(Nc1nc2cc3c(cc2s1)OCCO3)c1ccc([N+](=O)[O-])o1,i,17%,u,0,-16%,-29,0.82µM*,4.1µM*,u,24%
CN(C)c1ccc(C2CNC(c3ccc(Cl)c([N+](=O)[O-])c3)c3[nH]c4ccccc4c32)cc1 (configuration not stated),u,x,8.9µM*,-5,-33%,-27,u,-28%,21µM*,18%
O=C1Cc2c([nH]c3ccc([N+](=O)[O-])cc23)-c2ccccc2N1,u,u,0.5µM*,-24,21%,-23,0.16µM*,0.29µM*,1.3µM*,-11%
COc1ccccc1CNS(=O)(=O)c1ccc2c(c1)CC(C)N2C(=O)C1CCC1 (configuration not stated),i,-18%,14µM*,2,-15%,1,18µM*,-19%,-24%,13%
COc1ccccc1-n1cc([C@@H]2C[C@H]3CN(c4ccccc4)C(=O)[C@]34CCCN24)cn1,u,u,5µM*,-3,0%,-7,0.73µM*,u,5.2µM*,27%
COc1ccccc1N1CCN(C(CNC(=O)C(=O)NCCc2ccccc2)c2cccnc2)CC1 (configuration not stated),u,u,-19%,9,-30%,x,x,x,x,x
Cc1ccc(NC(=S)NCc2ccccc2)cc1S(=O)(=O)N1CCCCC1,u,x,16µM*,-4,-24%,-2,23µM*,u,26µM*,58%
Cc1ccc(S(=O)(=O)N(CC(O)Cn2c3ccccc3c3ccccc32)c2cccc(C(=O)N(C)C)c2)cc1 (configuration not stated),u,u,u,4,-24%,x,x,x,x,x
Cc1ccc(Cc2c(C3CCCCC3)nc3ccc(Br)cn23)cc1,u,-26%,u,-9,-13%,-6,x,x,x,x
O=S(=O)(CC(CN1CCCCC1)N1CCCCC1)c1ccc2ccccc2c1 (configuration not stated),i,-20%,3.2µM*,-26,11µM*,-85*,13µM*,13µM*,u,u
COc1ccc(OC)c(-c2cc(C(=O)Nc3cnn(Cc4ccc(Cl)cc4Cl)c3)no2)c1,u,-24%,-3%,24,-4%,x,x,x,x,x
Cn1cc(CN2CCC(n3nccc3NC(=O)CCCc3ccccc3)CC2)cn1,i,-4%,-4%,0,2%,-4,x,x,x,x
CCN(CC)C(=O)CSc1nnc2nnc3cc(Cl)ccc3n12,i,-21%,4µM*,-9,-86%,u,23µM*,23µM*,u,u
